This is one part of a sample in which hits are shown more often than they occur.
ALOX12 inh: inhibitors of human 12S-lipoxygenase ALOX12. P18054. purified 12hLO, xylenol orange hydroperoxide absorbance. Potency, µM (titrated, usually from 108 µM), hits mostly inhibitors. 580,000 tested, 1.1% active. AID 1671190
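Purified human 12hLO at 150 nM in 25 mM Hepes, 0.01% Triton X-100, pH 7.0, preincubated 15 min at room temperature with compound. Reaction started with 40 uM arachidonic acid, 30 min at room temperature. Hydroperoxide measured by Fe-xylenol orange, 573/405 nm absorbance ratio.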
IL-1B inflam inh: inflammasome signaling inhibition, IL-1 beta readout | THP-1 LPS/ATP IL-1B secretion, AlphaLISA, 16 h; active compounds read low | activity change, % at 57.5 µM | 360,000 tested, 4.7% active; in the data active = activity change below about -50%; inconclusive = mostly about -30% to -49%
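Secreted IL-1B measured by AlphaLISA bead assay after 16 h compound exposure of THP-1 cells; compounds (final up to 57.5 uM) added 1 h before LPS (250 ng/mL) and ATP (1.25 mM) stimulation; lower signal means less secretion.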
TDP1 cell CPT: DT40-hTDP1 cell growth loss with CPT; chicken DT40 Tdp1-/-;hTDP1 cells + 20 nM CPT, ATP luminescence, 48 h; Potency, µM (doses to about 46.2 µM), actives largely listed as inhibitors; 420,000 tested, 12% active; AID 686979; note: nearly all actives have a fitted effect of over 55% in size
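Cell growth measured by CellTiter-Glo luminescence after a minimum 48 h, 37 C compound exposure with 20 nM CPT in Tdp1-knockout DT40 cells stably expressing hTDP1, seeded 400/well; qHTS titration format.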
HT1080 IDH1KD tx: HT-1080 IDH1 knockdown cell toxicity (counter line). 360,000 tested, 2% active. Potency, µM (series often up to 46.1 µM), most hits filed as cytotoxic. HT-1080 IDH1 knockdown viability, ATP luminescence, 48 h
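Viability of IDH1-knockdown HT-1080 fibrosarcoma cells was assessed by CellTiter-Glo after 48 h at 37 °C with titrated compound; concentration-effect curves were classified by fit quality and response size.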
DT40 TDP1 no CPT: qHTS for Inhibitors of human tyrosyl-DNA phosphodiesterase 1 (TDP1): qHTS in cells in absence of CPT; DT40 Tdp1-/- hTDP1 cells, no CPT, ATP luminescence, 48 h; Potency, µM (doses to about 46.2 µM), usual class: inhibitors; 420,000 tested, 15% active; AID 686978, 2013; note: nearly all actives have a fitted effect of over 55% in size
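Seeded 400 DT40-hTDP1 cells/well (vehicle DMSO, no 20 nM CPT); pinned compounds; ≥48 hr at 37 °C; CellTiter-Glo luminescence as viability measure.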
HT1080-NT tox: kills 2HG-producing HT-1080-NT fibrosarcoma cells; Potency, µM (doses to about 46.1 µM), actives largely listed as cytotoxic; HT-1080-NT fibrosarcoma viability, CellTiter-Glo ATP luminescence, 48 h; 360,000 tested, 1.6% active;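 note: NT is the 2HG producing partner of a matched IDH1 knockdown line; nearly all actives have a fitted effect of over 55% in size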
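HT-1080-NT fibrosarcoma cells (2HG-overproducing), 750 cells/well in RPMI with 5% FBS, dosed after 2 h and incubated 48 h at 37C. CellTiter-Glo luminescence normalized to DMSO and no-cell wells; concentration-response curves fitted and classed.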
A number is an active result; n = inactive; u = inconclusive; x = no result given; ! = not confirmed by another sample; [ ] = another dose, or the depositor's remark. Unless noted, calls come from the whole dose curve; as a rule, active = well fitted curve in the direction sought with a large enough effect; inconclusive = small, poorly fitted or top-dose-only effect, or another doubt; inactive = no such curve, though single readings can be large; an effect the other way counts as inactive or inconclusive.

SMILES	ALOX12 inh	IL-1B inflam inh	TDP1 cell CPT	HT1080 IDH1KD tx	DT40 TDP1 no CPT	HT1080-NT tox
CC(C)N(C(=O)/C=C/c1ccc([N+](=O)[O-])cc1)C(C)C	n	x	x	x	x	x
Cc1ccc(C(=O)NC2CCN(CC(=O)Nc3ccccc3Cl)CC2)cc1	n	n	n	n	n	n
COc1cc(-c2nnc(NC(=O)CS(=O)(=O)c3ccc(C)cc3)o2)cc(OC)c1OC	n	n	n	n	n	n
COc1ccc(OCCn2c(NC(=O)c3ccco3)nc3ccccc32)cc1	n	n	18.4µM	u	23.1µM	u
Cc1cc(NCCCn2ccnc2)n2nc(C)c(-c3ccccc3)c2n1	n	n	u	u	n	u
COc1cccc(NS(=O)(=O)c2ccc3c(c2)CCCN3C(=O)C2CCC2)c1	u	x	23µM	x	u	x
C=C(C)CSc1nc2sc3c(c2c(=O)n1-c1ccccc1)CCN(C)C3	u	n	u	u	29µM	n
O=C1NC(Cc2ccccc2)c2nc3ccc(F)cc3c(=O)n2-c2cc3ccccc3cc21 (stereo unspecified)	n	n	5.2µM	5.8µM	5.2µM	5.8µM
CCCCn1cnc2c(c(-c3ccccc3)c(-c3ccccc3)n2Cc2ccco2)c1=N	u	-73	n	n	n	n
CN(C)c1ccc(C(=O)/C=C/c2ccc(Br)cc2)cc1	n	n	n	n	u	n
Cc1nn(C)cc1CN(C)C(=O)Cn1nc(C(F)(F)F)c(Cl)c1C	n	x	x	x	x	x
CCOC(=O)c1cc(-c2csc(Nc3c(C)cc(C)cc3C)n2)on1	20µM	n	n	u	n	u
O=C(Nc1ccccc1F)Nc1ccccc1F	n	n	u	n	n	n
O=C(COC(=O)COc1ccc(Cl)cc1)Nc1cccnc1Cl	n	n	n	n	n	n
COc1ccc(C(=O)Nc2ccc3nc(C)sc3c2)cc1OC	n	-58	n	n	n	n
COc1ccc(CCNC(=O)CSc2cn(CCNC(=O)c3cccc(C(F)(F)F)c3)c3ccccc23)cc1OC	n	x	20.6µM	x	14.6µM	x
Cn1c(-c2ccc(CN3CCc4[nH]cnc4C3C(=O)O)o2)nc2ccccc21 (stereo unspecified)	n	x	x	x	x	x
Cc1cc(Nc2cccc(Cl)c2)nc2ccc(NC(=O)c3cccnc3)cc12	n	x	13µM	x	8.2µM	x
Cn1c(-c2ccccc2)cnc1NC(=O)NCCc1ccccc1	n	x	x	x	x	x
COc1cc(OC)cc(C(=O)Nc2ccc(N3CCOCC3)cc2N2CCOCC2)c1	n	n	n	n	u	n
O=C(/C=C/c1ccc(F)cc1)Nc1ccccc1-c1ccccc1	n	x	x	x	x	x
O=C(CSc1nnc(C23CC4CC(CC(C4)C2)C3)o1)Nc1ccc(N2CCOCC2)c(Cl)c1	n	n	u	u	17.8µM	n
CC(=O)Nc1ccc(-c2ccnc3c2CC(C)(C(=O)NCc2ccc(F)c(F)c2)O3)cc1 (stereo unspecified)	u	n	5.8µM	15µM	3.3µM	u
COC(=O)C(CC(C)C)NC(=O)C(Cc1ccccc1)NC(=O)OC(C)(C)C (stereo unspecified)	n	x	x	x	x	x
COc1ccc(NC(=O)C(c2ccc(OC)cc2)N(C)C(=O)Cc2cccs2)cc1 (stereo unspecified)	n	u	23µM!	n	n	n
SMILES	ALOX12 inh	IL-1B inflam inh	TDP1 cell CPT	HT1080 IDH1KD tx	DT40 TDP1 no CPT	HT1080-NT tox
Cc1ccc(-c2cnc(C3CC3)o2)cc1S(=O)(=O)Nc1ccccc1	x	n	4.6µM	u	4.6µM	n
CC(C)(C)c1cc(C(=O)NNc2ccc(OC(F)(F)F)cc2)n(Cc2ccccc2)n1	u	x	n	7.3µM	u	u
COc1ccc2[nH]cc(CCNc3ncncc3-c3cccc(C#N)c3)c2c1	n	x	0.0046µM	x	u	x
NC(c1ccccc1)c1csc(NC(=O)Nc2cccc(Cl)c2)n1 (stereo unspecified)	n	-104.1	u	16.4µM	u	20.6µM
COc1ccc2sc(C)[n+](C)c2c1	u	n	u	n	18µM	n
C#CCOC(=O)Nc1ccc(OCC(F)(F)F)nc1	n	n	9.2µM	n	7.3µM	n
CCc1cnc2c(c1SCc1ccccc1C)c(=O)n(C)c(=O)n2C	n	x	n	x	u	x
O=C1NC[C@@H](Cc2cccc3ccccc23)N(CCCCC2CCCCC2)C1=O	n	n	n	n	n	n
COc1ccc(S(=O)(=O)c2cc3cc(C)ccc3oc2=O)cc1	n	x	x	x	x	x
Cc1ccccc1NC(=O)COC(=O)CCc1nc2ccccc2s1	n	x	x	x	x	x

Bioassay records from PubChem.
